“And” between values parts separate entries of the source, which are not always exact repeats. Identical values can stand only once. The campaign covered roughly 5,500 compounds. About 2,000 (36%) were called active. Inconclusive results (about 18%) are left out. Cut-off read from the data, not from the text of the source: active = normalized growth mostly below about 0.91 (no sharp cut-off); inconclusive = no clear call, values can overlap the other calls; inactive = mostly above about 0.92. This is one part of the list.
Experiment: chemical genetic growth profiling, strain panel (AID 1159580);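 note: tested at 20 µM; growth read once vehicle control cultures reached saturation at 30 °C; 1 = growth at the plate median or of vehicle wells; lower values mean less growth of the strain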
Conditions: S. cerevisiae deletion strains, growth OD

Measured: normalized growth

COc1ccc([C@@H]2CC(=O)c3c(O)cc(O)cc3O2)cc1O
inactive: locus YAL013W, strain DEP1, hits give low values 1.03 | locus YAL021C, strain ccr4, hits give low values 0.976 | locus YAL026C, strain drs2, hits give low values 0.978 | locus YAL030W, strain snc1, hits give low values 0.982 | locus YBL061C, strain skt5, hits give low values 0.977 | locus YBR009C, strain hhf1, hits give low values 0.983 | locus YBR021W, strain FUR4, hits give low values 1 | locus YBR023C, strain chs3, hits give low values 0.976 | locus YBR171W, strain sec66, hits give low values 0.999 | locus YBR229C, strain ROT2, hits give low values 1 | locus YBR231C, strain swc5, hits give low values 0.989 | locus YBR279W, strain paf1, hits give low values 0.982 | locus YCL011C, strain gbp2, hits give low values 0.975 | locus YCL016C, strain dcc1, hits give low values 0.961 | locus YCL029C, strain bik1, hits give low values 1.02 | locus YCL061C, strain MRC1, hits give low values 0.978 | locus YCL069W, strain vba3, hits give low values 0.99 | locus YCR088W, strain abp1, hits give low values 0.977 | locus YDL005C, strain med2, hits give low values 0.978 | locus YDL035C, strain GPR1, hits give low values 0.971 | locus YDL040C, strain nat1, hits give low values 0.986 | locus YDL074C, strain BRE1, hits give low values 1 | locus YDL101C, strain DUN1, hits give low values 1.01 | locus YDL185W, strain tfp1, hits give low values 1.01 | locus YDL192W, strain arf1, hits give low values 1 | locus YDR001C, strain nth1, hits give low values 0.973 | locus YDR069C, strain doa4, hits give low values 0.983 | locus YDR101C, strain arx1, hits give low values 1.02 | locus YDR137W, strain rgp1, hits give low values 0.973 | locus YDR159W, strain sac3, hits give low values 0.995 | locus YDR162C, strain NBP2, hits give low values 0.999 | locus YDR195W, strain ref2 0.994 | locus YDR297W, strain sur2, hits give low values 0.976 | locus YDR318W, strain mcm21, hits give low values 0.993 | locus YDR334W, strain swr1, hits give low values 0.985 | locus YDR335W, strain msn5, hits give low values 0.975 | locus YDR388W, hits give low values 1 | locus YDR392W, strain spt3, hits give low values 0.862 | locus YDR502C, strain sam2, hits give low values 0.995 | locus YEL003W, strain gim4, hits give low values 0.976 | locus YEL037C, strain rad23, hits give low values 0.973 | locus YEL061C, strain CIN8 (second series), hits give low values 0.977 | locus YEL061C, strain CIN8, hits give low values 1 | locus YER015W, strain faa2, hits give low values 0.983 | locus YER016W, strain bim1, hits give low values 0.976 | locus YER110C, hits give low values 1.01 | locus YER111C, strain swi4, hits give low values 0.963 | locus YER155C, strain BEM2 (second series), hits give low values 0.926 | locus YER155C, strain BEM2, hits give low values 0.998 | locus YER167W, strain BCK2, hits give low values 1 | locus YFR010W, strain ubp6, hits give low values 0.972 | locus YGL078C, strain dbp3, hits give low values 1 | locus YGL086W, strain mad1, hits give low values 1.03 | locus YGL167C, strain pmr1, hits give low values 0.977 | locus YGL173C, strain kem1, hits give low values 0.978 | locus YGL227W, strain vid30, hits give low values 0.988 | locus YGL240W, strain doc1, hits give low values 0.989 | locus YGL248W, strain PDE1, hits give low values 1.01 | locus YGL253W, strain hxk2, hits give low values 0.961 | locus YGR078C, strain PAC10, hits give low values 1.02 | locus YGR135W, strain pre9, hits give low values 0.979 | locus YGR229C, strain SMI1, hits give low values 0.983 | locus YGR252W, strain gcn5, hits give low values 0.893 | locus YHR013C, strain ard1, hits give low values 0.955 | locus YHR027C, strain rpn1, hits give low values 0.994 | locus YHR030C, strain SLT2, hits give low values 1.01 and 1 | locus YHR079C, strain IRE1 (second series), hits give low values 1.01 | locus YHR079C, strain IRE1, hits give low values 1.01 | locus YHR094C, strain hxt1, hits give low values 1.01 | locus YHR129C, strain ARP1, hits give low values 1 | locus YHR142W, strain chs7, hits give low values 0.918 | locus YHR200W, strain rpn10, hits give low values 0.993 | locus YIL066C, strain RNR3, hits give low values 0.979 | locus YIL073C, strain SPO22, hits give low values 1.05 | locus YIL125W, strain kgd1, hits give low values 1.01 | locus YIR030C, strain dcg1, hits give low values 1.01 | locus YJL092W, strain hpr5, hits give low values 0.976 | locus YJL095W, strain BCK1 (second series), hits give low values 0.978 | locus YJL095W, strain BCK1, hits give low values 1.04 and 1 | locus YJL115W, strain asf1, hits give low values 0.984 | locus YJL129C, strain trk1, hits give low values 0.939 | locus YJL134W, strain LCB3, hits give low values 1 | locus YJL154C, strain vps35, hits give low values 0.98 | locus YJL164C, strain tpk1, hits give low values 0.972 | locus YJL166W, strain qcr8, hits give low values 0.969 | locus YJL168C, strain set2, hits give low values 1 | locus YJL187C, strain SWE1 (second series), hits give low values 1.02 | locus YJL187C, strain SWE1, hits give low values 0.981

Source: PubChem BioAssay AID1159580 (chemical genetic matrix, 2015)
